Results published in PubChem BioAssay (EPA / NIEHS).
Records with an inconclusive call do not appear. More than one record can exist for a structure, and the calls need not agree. Calls of active or inactive are those of the source. How the source made its calls, unless noted: active means hit-call score of the fitted dose curve at least 0.9, where 1 is the maximum; inconclusive means response in the unintended direction; inactive means score below 0.9.

Key:
[1] = TOX21_p53_BLA_p2_viability: Viability Assessment in the Tox21 HCT-116 p53 Agonism Beta-lactamase Assay, Phase 2 (AID 2283591);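 further: compound exposure lasted 16 h at 37 °C; actives lower the ATP signal meaning cytotoxicity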
Procedure, shortened: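 Cytotoxicity readout: CellTiter-Glo ATP luminescence, 30 min at room temperature, after the beta-lactamase read. Cells were HCT116 exposed 16 h at 37C to compounds pin-transferred at 217-fold dilution from DMSO stocks.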

[2] = target: Cellular tumor antigen p53 (Homo sapiens) (UniProt P04637); assay: TOX21_p53_BLA_p2_ratio: Tox21 HCT-116 p53 Agonism Beta-lactamase Assay, Ratio, Phase 2 (AID 2283592)
Sequence of Cellular tumor antigen p53 (Homo sapiens) (P04637 whole entry, looked up): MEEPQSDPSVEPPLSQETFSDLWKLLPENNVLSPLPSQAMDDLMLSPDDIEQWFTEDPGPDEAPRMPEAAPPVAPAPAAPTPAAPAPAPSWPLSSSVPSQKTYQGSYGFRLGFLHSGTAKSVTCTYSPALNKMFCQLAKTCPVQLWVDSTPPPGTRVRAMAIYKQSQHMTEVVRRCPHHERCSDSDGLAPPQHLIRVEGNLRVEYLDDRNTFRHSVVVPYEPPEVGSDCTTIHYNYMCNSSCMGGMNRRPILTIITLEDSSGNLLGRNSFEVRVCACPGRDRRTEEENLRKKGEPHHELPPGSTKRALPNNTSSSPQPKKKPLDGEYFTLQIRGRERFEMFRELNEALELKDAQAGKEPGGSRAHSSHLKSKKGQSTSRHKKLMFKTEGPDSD
Procedure, shortened: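 Cleaved-to-uncleaved substrate ratio (460 vs 530 nm) measured in HCT116 cells with an inducible beta-lactamase reporter linked to p53 activity. Compounds incubated 16 h at 37C before 2 h room-temperature CCF4-AM loading.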

[3] = TOX21_p53_BLA_p3_viability: Viability Assessment in the Tox21 HCT-116 p53 Agonism Beta-lactamase Assay, Phase 3 (AID 2283593);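 further: cells exposed to compound for 16 h before reading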
Procedure, shortened: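 Cellular ATP was quantified by CellTiter-Glo luminescence, read after 30 min at room temperature. Beforehand, HCT116 cells (4000/well) received compound 5 h post-seeding, 217-fold diluted from DMSO, then incubated 16 h at 37C.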

[4] = target: Cellular tumor antigen p53 (Homo sapiens) (UniProt P04637); assay: TOX21_p53_BLA_p3_ratio: Tox21 HCT-116 p53 Agonism Beta-lactamase Assay, Ratio, Phase 3 (AID 2283596)
Procedure, shortened: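 Cells were seeded at 4000/well, rested 5 h at 37C, then dosed with DMSO compound solutions (217-fold dilution) for 16 h. CCF4-AM substrate was loaded for 2 h at room temperature, and the 460/530 nm emission ratio was fitted for gain of signal versus DMSO.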

[5] = TOX21_p53_BLA_p4_viability: Viability Assessment in the Tox21 HCT-116 p53 Agonism Beta-lactamase Assay, Phase 4 (AID 2283597);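 further: hits lower the luminescence signal meaning cytotoxicity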
Procedure, shortened: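 Viability is taken as cellular ATP: after 16 h compound exposure of HCT116 cells and a 2 h room-temperature CCF4-AM substrate step, CellTiter-Glo reagent is added and luminescence is measured 30 min later.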

[6] = TOX21_p53_BLA_p5_viability: Viability Assessment in the Tox21 HCT-116 p53 Agonism Beta-lactamase Assay, Phase 5 (AID 2283600)
Procedure, shortened: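 Viability is taken from cellular ATP content, measured by luciferase luminescence in the same wells after the beta-lactamase ratio read. Cells are seeded at 4000 per well and exposed to DMSO-dissolved compounds, diluted 217-fold, for 16 h.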

[7] = target: Cellular tumor antigen p53 (Homo sapiens) (UniProt P04637); assay: TOX21_p53_BLA_p5_ratio: Tox21 HCT-116 p53 Agonism Beta-lactamase Assay, Ratio, Phase 5 (AID 2283599)
Procedure, shortened: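 Beta-lactamase reporter ratio (blue 460 nm over green 530 nm, 405 nm excitation) after 2 h CCF4-AM loading, in HCT-116 cells exposed 16 h at 37 C to compounds pinned at 217-fold dilution. Increases relative to DMSO baseline scored.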

[8] = target: Cellular tumor antigen p53 (Homo sapiens) (UniProt P04637); assay: TOX21_p53_BLA_p4_ratio: Tox21 HCT-116 p53 Agonism Beta-lactamase Assay, Ratio, Phase 4 (AID 2283601)
Procedure, shortened: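 Signal is the blue/green (460nm/530nm) ratio of cleaved versus uncleaved CCF4-AM substrate, read after 2 h substrate loading. Cells were HCT116 carrying the p53-responsive beta-lactamase reporter, dosed 16 h at 37C, 5% CO2; CellTiter-Glo measured in parallel.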

[9] = target: THRA (gene 7067) (UniProt P10827); assay: TOX21_TRA_COA_Antagonist_Followup_ratio: Tox21 Thyroid Hormone Receptor alpha Antagonism through Coactivator Recruitment Follow-Up Assay, Ratio (AID 2283953)
Sequence of THRA (gene 7067) (P10827 whole entry, looked up, the tested form may be a part): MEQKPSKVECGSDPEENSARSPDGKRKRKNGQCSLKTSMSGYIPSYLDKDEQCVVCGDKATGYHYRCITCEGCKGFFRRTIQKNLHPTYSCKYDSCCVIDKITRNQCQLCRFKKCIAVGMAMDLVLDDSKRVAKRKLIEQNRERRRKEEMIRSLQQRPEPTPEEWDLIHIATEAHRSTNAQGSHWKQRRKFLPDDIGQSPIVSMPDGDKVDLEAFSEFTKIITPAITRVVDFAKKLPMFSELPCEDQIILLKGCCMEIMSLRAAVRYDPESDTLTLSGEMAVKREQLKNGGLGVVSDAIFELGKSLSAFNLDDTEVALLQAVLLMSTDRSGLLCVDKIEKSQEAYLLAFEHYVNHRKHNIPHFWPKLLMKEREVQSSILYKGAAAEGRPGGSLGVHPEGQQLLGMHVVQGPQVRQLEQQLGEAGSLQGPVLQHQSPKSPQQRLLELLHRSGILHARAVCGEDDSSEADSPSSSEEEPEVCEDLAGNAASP
Procedure, shortened: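 GST-TRα LBD 2.5 nM, BSA 0.10%, + cpd; then FITC-SRC-2 peptide 200 nM + Tb-anti-GST Ab 2 nM. TR-FRET ratio 520/495 nm. Norm: DMSO = 0%, T3 = 100%.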

[10] = TOX21_TRB_BLA_Antagonist_Followup_viability: Viability Assessment in the Tox21 Thyroid Hormone Receptor beta Antagonism Beta-lactamase (BLA) Follow-Up Assay (AID 2283961)
Procedure, shortened: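 Cytotoxicity is measured in parallel with the antagonist-mode TRβ beta-lactamase screen, using ATP-coupled luciferase luminescence. Engineered HEK293T cells are treated for 18 h with 11-point compound series in triplicate.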

[11] = CCTE_Harrill_HTTr_Viability_MCF7: CCTE's 6-hour Cell Viability Assessment for the High-Throughput Transcriptomics (HTTr) Platform, in MCF-7 cells cultured in DMEM + 10% fetal bovine serum, Harrill Lab (AID 2284010; active means hit-call score of the fitted dose curve at least 0.9, where 1 is the maximum; inactive means score below 0.9)
Procedure, shortened: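 Propidium iodide exclusion, imaged by high-content analysis, gauged viability after a six-hour exposure across eight concentrations. Cells were MCF-7 grown in DMEM with 10% fetal bovine serum; fits run in both directions against DMSO.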

[12] = CCTE_Harrill_HTTr_CellCount_MCF7: CCTE's Cell Proliferation Assessment for the High-Throughput Transcriptomics (HTTr) Platform, Harrill Lab (AID 2284012);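 further: cells exposed to compound for six hours; intended direction is loss of nuclei count meaning fewer cells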
Procedure, shortened: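 Cell count from high-content imaging of Hoechst-labeled nuclei serves as viability/growth readout. Chemicals were applied to MCF-7 cells in eight concentrations for six hours, with fitting in both directions relative to DMSO.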

[13] = CCTE_Harrill_HTTr_Apoptosis_MCF7: CCTE's 6-hour Apoptosis Assessment for the High-Throughput Transcriptomics (HTTr) Platform, in MCF-7 cells cultured in DMEM + 10% fetal bovine serum, Harrill Lab (AID 2284011; active means hit-call score of the fitted dose curve at least 0.9, where 1 is the maximum; inactive means score below 0.9)
Procedure, shortened: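 Cells are dosed with test chemicals at eight concentrations and imaged 6 hours later for caspase-3/7 activity using a green fluorogenic detection reagent. Activity is fitted in both directions against DMSO controls.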

Measured: AC50

C=CC(=O)OCCN(C)C
inactive: [1] | [2] | [3] | [4] | [5] | [6]

O=c1oc2ccccc2c(O)c1Cc1c(O)c2ccccc2oc1=O
inactive: [6] | [9] | [10]
active: [1] 8.02 µM | [2] 6.79 µM | [3] 0.819 µM | [4] 1.07 µM | [5] 3.3 µM | [7] 3.93 µM | [8] 3.95 µM

Clc1ccc([C@@H]2C[C@H]3CC[C@@H]2N3)cn1
inactive: [1] | [2] | [3] | [4] | [5] | [7] | [8]

Cc1ccccc1
not listed: [9] | [10] | [11] | [12] | [13]
inactive: all other assays above

Oc1cc(Cl)cc(Cl)c1
active: [2] 79 µM | [7] 85.2 µM
inactive: [1] | [3] | [4] | [5] | [8]

COc1cccc2c1cc([N+](=O)[O-])c1c(C(=O)O)cc3c(c12)OCO3
active: [2] 1.75 µM | [3] 79.8 µM | [4] 6.78 µM | [7] 13.2 µM | [8] 3.74 µM
inactive: [1] | [5] | [11] | [12]

O=C(O)c1nn(Cc2ccc(Cl)cc2Cl)c2ccccc12
active: [8] 81.2 µM
inactive: [1] | [2] | [3] | [4] | [5] | [7] | [6] | [8]

Cc1ccccc1-n1c(C)nc2ccccc2c1=O
inactive: [1] | [2] | [3] | [4] | [5] | [7] | [8]

O=[N+]([O-])c1ccc(Oc2ccc(C(F)(F)F)cc2[N+](=O)[O-])cc1
not listed: [9] | [10] | [11] | [12] | [13]
inactive: all other assays above

CCCCC#N
inactive: [1] | [2] | [3] | [4] | [5] | [6] | [8]

CCCCCCCCCCCCN=C(N)N
not listed: [9] | [10]
inactive: all other assays above
